Shown are actives, neighbours in structure and some others; about 12% of the full set was active somewhere.
BAZ2B inh – inhibitors of human BAZ2B bromodomain. Q9UIF8. AlphaScreen BAZ2B-H3K14Ac peptide displacement. Potency, µM (top dose mostly 114 µM), without a hit: at the top dose activity change, negative = inhibition, actives largely listed as inhibitors. AID 504333. 360,000 tested, 4.4% active; also: % is scaled to controls: 0 for no effect and ±100 for the full control effect; nearly all actives have a fitted effect of over 60% in size
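Inhibition is scored as reduced AlphaScreen emission. The BAZ2B/b-H3(5-23)K14Ac complex (50 nM each) in PBS pH 7.4, 0.01% Tween-20 meets compound (up to 110 uM) for 30 min at RT before bead addition.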
G9a inh – blocks human histone lysine methyltransferase G9a; Q96KQ7; 350,000 tested, 8.8% active; Potency, µM (doses to about 102 µM), for inactives: top-dose activity, negative = inhibition, hits mostly inhibitors; G9a H3K9 monomethylation, AlphaScreen, 2 h; also: % is scaled to controls: 0 for no effect and ±100 for the full control effect; nearly all actives have a fitted effect of over 75% in size
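Using a bead-based AlphaScreen, monomethylated H3K9 product from 2 h room-temperature reactions (G9a 20 nM, peptide 500 nM, SAM 20 uM) was detected with 0.5 ug/mL rabbit anti-H3K9me1 antibody.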
HP1b binding inh – HP1-beta chromodomain-methylated histone interaction inhibition; P83916; AlphaScreen HP1-beta / biotin-H3K9me3 peptide binding; Potency, µM (series often up to 114 µM), without a hit: top-dose activity change, negative = inhibition, most hits filed as inhibitors; 390,000 tested, 0.56% active; AID 540317; also: nearly all actives have a fitted effect of over 70% in size
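HP1-beta protein (50 nM final) preincubated 30 min at room temperature with biotinylated H3(1-18)K9me3 peptide (50 nM) in PBS pH 7.4, 0.01% Tween-20, then compound added for 30 min. AlphaScreen streptavidin donor/nickel chelate acceptor beads (10 ug/mL final), 30 min dark, luminescence read.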
Sfp inh – blocks B. subtilis Sfp PPTase activity; Q9F4F7; 310,000 tested, 3.5% active; Potency, µM, for the others: largest response in the series, negative = inhibition, usual class: inhibitors; Biochemical Sfp PPTase activity, qHTS; AID 1490;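 also: the enzyme is Sfp with the accession as filed and its product quenches rhodamine fluorescence; 0% = enzyme reaction without inhibitor and -100% = no enzyme wells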
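Fluorescence-quenching assay with 15 nM Sfp, 5 uM rhodamine-CoA and 12.5 uM BHQ-2-labelled ybbR peptide in pH 7.6 Hepes/MgCl2 buffer. Enzyme was pre-incubated with compound for 15 min at room temperature. Rate was taken from the 30-min fluorescence change (525/598 nm).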
JMJD2A Tudor inh – blocks the human JMJD2A Tudor domain; AID 504339; 390,000 tested, 4.4% active; O75164; Potency, µM (highest dose often 114 µM), without a hit: at the highest dose activity change, negative = inhibition, usual class: inhibitors; AlphaScreen JMJD2A-Tudor / H3K4me3 peptide binding; also: % is scaled to controls: 0 for no effect and ±100 for the full control effect; nearly all actives have a fitted effect of over 50% in size
* marks the source's active call; other numbers are inactive results; [ ] = remark or other dose. Calls follow the shape of the dose curve; as a rule, active = well fitted curve in the direction sought with a large enough effect; inconclusive = small, poorly fitted or top-dose-only effect, or another doubt; inactive = no such curve, though single readings can be large; an effect the other way counts as inactive or inconclusive. Potency is read from the fitted curve at half-maximal effect.

Screening O=C(NC(=S)Nc1ccc(S(=O)(=O)Nc2ccccc2)cc1)C1CC1 returned BAZ2B inh -31.1%, G9a inh 14.1µM*, HP1b binding inh -3.9%, Sfp inh 5.0% and JMJD2A Tudor inh -21.3%.
C=CCSc1n[nH]c(-c2ccc(OCCCC)cc2)n1 was read as BAZ2B inh 10.3%, G9a inh 2.2%[12.7 µM], HP1b binding inh 117.2%, Sfp inh 15.1% and JMJD2A Tudor inh 17.1%.
`CC(C)N1CCN(Cc2ccc(OCc3ccccc3)cc2)CC1CCO` (centres undefined) gave BAZ2B inh -4.6%, G9a inh 10.2%, HP1b binding inh 24.2%, Sfp inh 5.2% and JMJD2A Tudor inh -12.5%.
Screening CN1CCN(CC(O)c2ccccc2)CC1 (centres undefined) returned BAZ2B inh -3.8%, G9a inh 26.9% and Sfp inh -0.7%.
Screening N#Cc1ccccc1OCC(=O)NC1CCCCC1 returned HP1b binding inh 12.0% and JMJD2A Tudor inh -12.3%.
Screening CCN(CC)CCCn1c2c(c(SCC(=O)Nc3cc(OC)cc(OC)c3)nc1=O)CCC2 returned BAZ2B inh 2.1%, G9a inh 50.1µM*, HP1b binding inh 32.9% and JMJD2A Tudor inh -8.6%.
CCOC(=O)Nc1sc(=S)n(C)c1C was read as BAZ2B inh 8.8%, G9a inh 12.6µM*, HP1b binding inh -7.2%, Sfp inh 15.8µM* and JMJD2A Tudor inh -8.6%.
Screening CCC(CC)c1nnc(NC(=O)c2c(-c3ccccc3)noc2C)s1 returned BAZ2B inh -2.3%, G9a inh 39.8µM*, HP1b binding inh 13.8%, Sfp inh 18.4% and JMJD2A Tudor inh -17.2%.
CCc1nnc(NC(=O)C(=O)NCCOC(=O)c2ccccc2)s1 was read as BAZ2B inh inconclusive, G9a inh inconclusive, HP1b binding inh 15.3%, Sfp inh -15.1% and JMJD2A Tudor inh inconclusive.
Cc1ccc(/C=C/C(=O)c2ccccc2)cc1 was read as BAZ2B inh 67.1%, G9a inh 1.3%[12.7 µM], Sfp inh -4.5% and JMJD2A Tudor inh 61.5%.
COc1cccc(CN2C[C@]34C=C[C@@H](C[C@@H]3S2(=O)=O)O4)c1 was read as BAZ2B inh 5.7%, G9a inh 0.2%[59 µM], HP1b binding inh 25.7%, Sfp inh 89.1µM* and JMJD2A Tudor inh -10.6%.
For COc1ccc(OC)c(NC(=O)COC(=O)CCC2CCCC2)c1 the results were BAZ2B inh -1.1%, G9a inh -3.7%[2.33 µM], HP1b binding inh 71.9% and JMJD2A Tudor inh 9.1%.
COc1ccccc1N(CC(=O)NC1CCCC1)C(=O)c1oc(C(C)(C)C)cc1C was read as BAZ2B inh inconclusive, G9a inh -5.1%, HP1b binding inh -4.2%, Sfp inh 10.8% and JMJD2A Tudor inh inconclusive.
`Cc1c(NS(=O)(=O)c2cccc(C(=O)NCc3ccco3)c2)c(=O)n(-c2ccccc2)n1C` gave HP1b binding inh -36.1% and JMJD2A Tudor inh 63.1µM*.
Screening CC(C)Nc1cc(N2CCN(C3CCCCC3)CC2)c2noc3c2c1C(=O)c1ccccc1-3 returned BAZ2B inh 12.6µM*, G9a inh inconclusive, HP1b binding inh inconclusive and JMJD2A Tudor inh 22.4µM*.
Screening CC(/C=C/c1ccccc1)=N\Nc1nc(-c2ccccc2)cs1 returned BAZ2B inh -36.3%, G9a inh -20.0%[59 µM], HP1b binding inh -28.2%, Sfp inh -2.4% and JMJD2A Tudor inh inconclusive.
`CCC(C)(C)n1nnnc1C(c1cc2ccc(OC)cc2[nH]c1=O)N1CCN(C2CCCCC2)CC1` (centres undefined) gave BAZ2B inh -2.4%, G9a inh -17.3%, HP1b binding inh 13.0%, Sfp inh 3.2% and JMJD2A Tudor inh -30.8%.
Cc1cc(C)n(-c2ccc(C(=O)OC(C)C(=O)Nc3ccc(C(N)=O)cc3)cc2)n1 (centres undefined) was read as BAZ2B inh -0.1%, G9a inh 79.4µM*, HP1b binding inh 19.9% and JMJD2A Tudor inh -1.4%.
`COC(=O)c1cc([N+](=O)[O-])c(-n2cncn2)c([N+](=O)[O-])c1` gave BAZ2B inh -13.9%, HP1b binding inh 21.1%, Sfp inh -21.6% and JMJD2A Tudor inh inconclusive.
`Cc1ccc(NC(=O)CCC(=O)NNC(=O)/C=C/C(=O)O)c(C)c1` gave BAZ2B inh -36.2%, G9a inh 10µM*, HP1b binding inh 20.8%, Sfp inh -8.9% and JMJD2A Tudor inh inconclusive.
Screening O=C(CSc1ccc(-c2ccco2)nn1)Nc1ccc(F)cc1 returned BAZ2B inh inconclusive, HP1b binding inh 17.8%, Sfp inh 28.2µM* and JMJD2A Tudor inh -13.2%.
`Cc1cccc(Cn2c(-c3ccccc3)nc3ccccc32)c1` gave BAZ2B inh 36.7%, G9a inh 13.1%[59 µM], HP1b binding inh 36.5% and JMJD2A Tudor inh 28.9%.
Screening COc1cccc(-c2nc(NC(C)C)c3ccccc3n2)c1O returned BAZ2B inh inconclusive, G9a inh inconclusive, HP1b binding inh -22.5%, Sfp inh -3.1% and JMJD2A Tudor inh 50.1µM*.
COc1cc([N+](=O)[O-])cc(/C=N\NC(=O)C2COc3ccccc3O2)c1O (centres undefined) was read as BAZ2B inh 39.8µM*, G9a inh inconclusive, HP1b binding inh 23.0%, Sfp inh 23.2% and JMJD2A Tudor inh 56.2µM*.
O=c1c2c(nc3nc(COc4ccccc4)[nH]n13)CCC2 was read as BAZ2B inh 4.0%, G9a inh -33.3%[12.7 µM], HP1b binding inh 45.3%, Sfp inh 18.6% and JMJD2A Tudor inh 2.8%.
`COc1cc(OC)cc(C(=O)NCCc2cnc[nH]2)c1` gave BAZ2B inh 4.6%, G9a inh 14.5%, HP1b binding inh 9.5%, Sfp inh 0.5% and JMJD2A Tudor inh -4.7%.
COc1nccnc1NS(=O)(=O)c1ccc(NC(=S)NC(=O)/C=C/c2ccccc2)cc1 was read as BAZ2B inh -13.1%, G9a inh inconclusive, HP1b binding inh -7.0%, Sfp inh -11.3% and JMJD2A Tudor inh 79.4µM*.
For CN1CCN(S(=O)(=O)c2cccc(C(=O)Oc3cccc(C#N)c3)c2)CC1 the results were BAZ2B inh 8.5%, G9a inh inconclusive, HP1b binding inh 23.3% and JMJD2A Tudor inh -17.2%.
Screening CCOC(=O)C1=C(CC)Nc2ccccc2N=C1NC(=O)c1cccc(S(=O)(=O)N2CCOCC2)c1 returned BAZ2B inh 9.7%, G9a inh 1.3%[12.7 µM], HP1b binding inh 23.7% and JMJD2A Tudor inh -9.1%.
O=C(N/N=C(\c1ccccc1)c1cccnc1)c1ccc(O)cc1 was read as BAZ2B inh -14.9%, G9a inh 1.8%, HP1b binding inh 51.1%, Sfp inh 15.4% and JMJD2A Tudor inh -17.9%.
CCOC(=O)C(=O)NCC(c1ccco1)S(=O)(=O)c1cccs1 (centres undefined) was read as BAZ2B inh -15.5%, G9a inh inconclusive, HP1b binding inh 24.8% and JMJD2A Tudor inh 11.2µM*.

Compound activity from PubChem.
